In PubChem BioAssay (Tox21):
Where “and” joins values, the source holds several entries; their conditions need not be identical. Equal entries are not always repeated. Records with an inconclusive call do not appear. Where a call stands in place of a potency, no number is given. Calls of active or inactive are those of the source. Calls come from the whole dose curve; as a rule, active = well fitted cell-killing curve with a large enough effect in the repeat runs; inconclusive = weak or mixed curves; inactive = flat fitted curve, though single readings scatter.

Assay: qHTS assay to identify small molecule antagonists of the estrogen related receptor (ERR) signaling pathway from Tox21 library - cell viability counter screen (AID 1224834); note: nearly all actives have a fitted effect of over 30% in size
Settings: ERR reporter cells viability, CellTiter-Fluor, 17.5 h; series mostly up to 92.4 µM
From the text: National Center for Advancing Translational Sciences [NCATS]
NIH Chemical Genomics Center [NCGC]
U.S. Environmental Protection Agency [EPA]
National Institutes of Environmental Health Sciences [NIEHS]
National Toxicology Program [NTP]
U.S. Food and Drug Administration [FDA]
Estrogen related receptors (ERRs), the first orphan nuclear receptors discovered, play an important role in the control of cellular energy metabolism. ERRs are required for high-energy production in response to the environmental challenges. ERR-alpha was also identified as an adverse marker for breast cancer progression; ERR-alpha-positive tumors have a poor prognosis. To screen and to identify environmental compounds that perturb the ERR signaling pathways could provide valuable information for potential therapeutic or preventive measures in the treatment of metabolic disease. To differentiate true ERR antagonists or agonist from cytotoxic substances, the assay is multiplexed with cell viability assay.
Tox21 Assay Protocol Summary:
The ERR cells were dispensed at 2,000 cells/5 ul/well in 1536-well white plates using a Multidrop dispenser. After the assay plates were incubated at a 37 C/5% CO2 incubator for 6 hours, 23 nL of compounds dissolved in DMSO, positive and negative controls or DMSO only was transferred to the assay plate by a pin tool. The plates were incubated at 37 C for 17.5 hours. 1 ul/well of CellTiter-Fluor reagent was added into the assay plates using a Flying Reagent Dispenser. After 30-minute incubation at 37 C/5% CO2, the fluorescence intensity in the plates was measured using a ViewLux plate reader.
Potency is the fitted concentration of half-maximal effect.

SMILES	Potency	viability change, negative = cytotoxic
c1ccc2cc3c(ccc4ccccc43)cc2c1	inactive	
CNCCC(Oc1ccc(C(F)(F)F)cc1)c1ccccc1 (stereo not given)	60.3 µM (active)	
N[C@@H]1CONC1=O	inactive	
Cc1ccc(-c2cc(C(F)(F)F)nn2-c2ccc(S(N)(=O)=O)cc2)cc1	48.4 µM (active) and 61.1 µM (active)	
CCCCC/C=C/CC1CC(=O)OC1=O (stereo not given)	inactive	
CC(C)(C)c1cc(C(C)(C)C)c(O)c(C(C)(C)C)c1	inactive	
CCC(C)(Oc1ccc(C2(c3ccc(OC(C)(CC)C(=O)O)cc3)CCCCC2)cc1)C(=O)O (stereo not given)	inactive	
COc1cc(C(=S)N2CCOCC2)ccc1O	inactive	
COC(=O)/C=C/c1ccccc1	inactive	
CN1C(=O)c2ccc([N+](=O)[O-])cc2C1=O	inactive	
O=c1n(CC2CO2)c(=O)n(CC2CO2)c(=O)n1CC1CO1 (stereo not given)	60.8 µM (active)	
CCCCOCCOC(=O)c1ccccc1C(=O)OCCOCCCC	inactive	
C=C(C)C(=O)O	inactive	
CCCCCCCCCCCC[N+](C)(C)C	48.4 µM (active)	
CC(C)(O)CCC(C)(C)O	inactive	
CC(C)CCCCCCc1ccc(O)cc1	7.83 µM (active) and 48.6 µM (active)	
O=C(O)Cn1cnnn1	inactive	
OCC(CO)N[C@H]1C[C@](O)(CO)[C@@H](O)[C@H](O)[C@H]1O	inactive	
CC(=O)C1=C(C)[C@@H]2C[C@@]3(C1)[C@H](C)CC[C@H]3C2(C)C	inactive	
CC(C)(c1ccccc1)c1ccc(Nc2ccc(C(C)(C)c3ccccc3)cc2)cc1	inactive	

SMILES	Potency	viability change, negative = cytotoxic
CCCCCCC(O)CCCCCCCCCCC(=O)O (stereo not given)	inactive	
O=C(O[C@@H]1Cc2c(O)cc(O)cc2O[C@@H]1c1cc(O)c(O)c(O)c1)c1cc(O)c(O)c(O)c1	48.7 µM (active) and 52.5 µM (active)	
COc1nc(C)nc(Cl)c1NC1=NCCN1	inactive	
CCN(CC)c1ccc2c(C)cc(=O)oc2c1	inactive	
BrC1CCC(Br)C(Br)CCC(Br)C(Br)CCC1Br (stereo not given)	48.4 µM (active)	
CCn1c2ccccc2c2cc(N)ccc21	inactive	
CC(C)CCOCc1ccccc1	inactive	
CCC(CO)(CO)COCC(CC)(CO)CO	inactive	
O=C1NCC2(CCN(CCc3ccccc3)CC2)O1	inactive	
COc1ccc(CCN2CCC(Nc3nc4ccccc4n3Cc3ccc(F)cc3)CC2)cc1	22.2 µM (active) and 26.6 µM (active)	
O=C1CC2(CCCC2)CC(=O)N1CCCCN1CCN(c2ncccn2)CC1	inactive	
Oc1c(Cl)cc(Cl)cc1Sc1cc(Cl)cc(Cl)c1O	21.7 µM (active) and 24.3 µM (active)	
c1cnc2cc3c(cc2n1)C1CNCC3C1	inactive	
Nc1ccc2cc3ccccc3cc2c1	inactive	
NC(=Nc1ccccc1)Nc1ccccc1	inactive	
CCCC(=O)c1ccccc1	inactive	
CCCCN(CCO)CCCC	inactive	
NC(N)=NC(=O)Cc1c(Cl)cccc1Cl	inactive	
NC(Cc1ccc(Cl)cc1)C(=O)O (stereo not given)		-4.51% [at 0.349 µM] (inactive)
CC(C)(C)c1ccc(O)c(C(C)(C)C)c1	48.4 µM (active) and 61.1 µM (active)	
